Screens deposited in PubChem BioAssay by National Center for Advancing Translational Sciences (NCATS).
TbPYK inhibitor: qHTS of Trypanosoma Brucei Inhibitors. pyruvate kinase (Trypanosoma brucei), Q57TT1. TbPYK enzyme, Kinase-Glo Plus ATP luminescence, 45 min. Potency, µM (doses to about 76.8 µM), inactives show at the top dose activity, negative = inhibition, usual class: inhibitors. hit rate 0.12% among 410,000. AID 624173, 2012; further: potency means the concentration at half of the fitted maximal effect; on the % scale 0 is the no-effect control and ±100 the full control effect; nearly all actives have a fitted effect of over 50% in size
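Glycolytic pyruvate kinase of T. brucei was incubated with substrate, test compound and 130 uM ADP for 45 minutes at room temperature. Luminescent Kinase-Glo Plus signal was measured after 10 minutes.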
Shiga toxin inh: A qHTS for Small Molecule Inhibitors of Shiga Toxin; hit rate 9.2% among 290,000; Vero cells, Shiga toxin protein synthesis inhibition reporter; inhibition, % at 38.7 µM; in the data active means inhibition mostly above about 28%, no sharp cut-off; inactive means mostly below about 43%; further: 0% is about no effect
Giardia FBPA inh: qHTS Assay for Inhibitors of Fructose-1,6-bisphosphate Aldolase from Giardia Lamblia; A8B2U2; purified Giardia FBPA; Potency, µM (series often up to 59.6 µM), without a hit: top-dose activity, negative = inhibition, hits mostly inhibitors; hit rate 0.71% among 290,000; AID 2451, 2010; further: potency means the concentration at half of the fitted maximal effect; on the % scale 0 is the no-effect control and ±100 the full control effect; nearly all actives have a fitted effect of over 55% in size
Target sequence (A8B2U2 whole entry, looked up): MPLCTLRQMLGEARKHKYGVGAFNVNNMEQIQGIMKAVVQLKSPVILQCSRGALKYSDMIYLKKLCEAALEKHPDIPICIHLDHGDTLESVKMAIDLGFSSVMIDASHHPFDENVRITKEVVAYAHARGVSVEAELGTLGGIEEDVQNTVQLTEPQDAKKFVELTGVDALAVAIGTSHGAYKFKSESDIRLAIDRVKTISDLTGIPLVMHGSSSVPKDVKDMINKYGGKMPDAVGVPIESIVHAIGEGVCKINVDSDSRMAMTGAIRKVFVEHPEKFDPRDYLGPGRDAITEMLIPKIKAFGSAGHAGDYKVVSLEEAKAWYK
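Giardia FBPA (40 nM reagent) was preincubated 10 min at RT with compound (up to 57.5 uM final), then substrate plus GAPDH/TPI/NAD/arsenate coupling system with diaphorase/resazurin was added; resorufin fluorescence (525/598 nm) was read after 20 min.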
Sm TGR block: qHTS Assay for the Inhibitors of Schistosoma Mansoni Peroxiredoxins; Schistosoma mansoni thioredoxin glutathione reductase (TGR), Q962Y6; purified TGR, DTNB reduction, TNB absorbance 405 nm; Potency, µM (series often up to 114 µM), for inactives: at the highest dose activity change, negative = inhibition, hits mostly inhibitors; hit rate 3% among 360,000; further: potency means the concentration at half of the fitted maximal effect; on the % scale 0 is the no-effect control and ±100 the full control effect; nearly all actives have a fitted effect of over 60% in size
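Kinetic colorimetric format: TGR-catalysed, NADPH-driven DTNB reduction monitored via TNB absorbance. Enzyme dispensed at 20 nM; compound exposure 15 min at room temperature before reaction start.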
CHX counter: Cycloheximide Counterscreen for Small Molecule Inhibitors of Shiga Toxin. cell reporter, cycloheximide protein synthesis inhibition counterscreen. AID 2314, 2010. hit rate 12% among 300,000. max response, %; in the data active means max response mostly above about 13%, no sharp cut-off; inactive means mostly below about 14%; further: read at 38.3 µM for the half of the compounds with a filed dose; 0% is about no effect
LmPK inhibitor: qHTS Assay for Inhibitors of Leishmania Mexicana Pyruvate Kinase (LmPK) | purified LmPK, Kinase-Glo ATP luminescence, 1 h | AID 1721, 2009 | Q27686 | hit rate 0.37% among 290,000 | Potency, µM (highest dose often 57.5 µM), inactives show at the highest dose activity change, negative = inhibition, most hits filed as inhibitors; further: potency means the concentration at half of the fitted maximal effect; on the % scale 0 is the no-effect control and ±100 the full control effect
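Pyruvate kinase activity monitored as ATP production (luciferase luminescence). Conditions: 0.1 nM enzyme, 0.5 mM PEP, 0.1 mM ADP, 1 h, RT; normalized against uninhibited and no-enzyme wells.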
Starred values were filed as active, the others as inactive; ? = inconclusive; nt = no result given; + = active, no number; [ ] = dose if it differs, or a comment. The full list was thinned out, with hits kept by preference. Unless noted, the call rests on the fitted dose curve; in most records, active means well fitted curve in the direction sought with a large enough effect; inconclusive means small, poorly fitted or top-dose-only effect, or another doubt; inactive means no such curve, though single readings can be large; an effect the other way counts as inactive or inconclusive.

SMILES	TbPYK inhibitor	Shiga toxin inh	Giardia FBPA inh	Sm TGR block	CHX counter	LmPK inhibitor
CCC(CC)C(=O)NCCCN1CCOCC1	-1%	-1	14%	7%	-8	-1%
CC1=CC(C)(C)Nc2ccc(OC(=O)CN3C(=O)c4ccccc4C3=O)cc21	-8%	55*	-10%	-19%	35*	4%
Cc1[nH]n(-c2ccccc2)c(=O)c1C=Nc1cccc2cccnc12	-3%	10	-19%	3%	1	1%
C/C(=N\NC(=O)c1nn(C)c(C)c1Br)c1ccc(NC(=O)c2ccoc2C)cc1	3%	93*	1%	-9%	91*	-8%
O=C(CSc1ccccc1)Nc1ccccc1C(=O)O	0%	88*	3%	-8%	27*	-17%
CC1=C(c2ccccc2)[N+](=O)C2(CCCC2)N1[O-]	-7%	-10	4%	11%[11.4 µM]	-5	9%
COc1cccc(NC(=O)C/C(C)=N/NC(=O)c2ccccc2Cl)c1	0%	55*	-3%	-33%	25*	0%
C=C1C(=O)O[C@@H]2C[C@@H](C)[C@@H]3C=CC(=O)[C@@]3(C)[C@@H](OC(=O)CC(=O)O[C@H]3[C@@H]4C(=C)C(=O)O[C@@H]4C[C@@H](C)[C@@H]4C=CC(=O)[C@]43C)[C@H]12	-13%	-16	0%	1.1µM*	-11	-1%
COc1ccc(Oc2c(C(F)(F)F)oc3cc(OCC(=O)O)ccc3c2=O)cc1	-15%	-3	9%	9%	1	-1%
O=C(CSCC(=O)N1CCOCC1)Nc1ccccc1	-20%	-2	2%	-14%	-4	3%
CC1(C(=O)NNC(=O)c2cccc([N+](=O)[O-])c2)CC1(Br)Br (centres undefined)	-8%	21	?	-1%	7	1%
COc1ccccc1OCC(=O)/C=C1/N(C)c2ccccc2C1(C)C	6%	11	-7%	1%	9	0%
CCCc1ccc(-c2cc(NC(=O)CSc3nnc(N)s3)n(-c3ccccc3)n2)cc1	1%	99*	-4%	3%	43*	-7%
CC(=O)c1ccc(N2CCN(C(=O)c3cccs3)CC2)c(F)c1	0%	16	11%	?	16*	-3%
CNc1ccnc(-c2cccc(NS(C)(=O)=O)c2)n1	nt	nt	1%	nt	nt	nt
O=C1/C(=C/c2cccs2)SC(=S)N1c1cccc(O)c1	-7%	61	1%	10%	26*	6%
CC1Cc2cc(/C(O)=C3/C(=O)C(=O)N(CCCn4ccnc4)C3c3ccco3)ccc2O1 (centres undefined)	1%	113*	-9%	-34%	33*	3%
Cc1ccc(C)c(NC(=S)c2ccccn2)c1	-9%	95*	2%	8%	50*	-6%
CC(C)(C)NC(=O)C(=O)NNC(=O)c1cccc(F)c1	-10%	44	-26%	-6%	38*	4%
CCOc1ccc(C(=O)Nc2ccccc2C(=O)OCc2cc(=O)n3nc(C4CC4)sc3n2)cc1	3%	nt	nt	-5%	nt	nt
Cc1noc(C)c1COC(=O)c1ccc(S(=O)(=O)NCc2ccco2)cc1	-4%	56	6%	40µM*	16*	3%
CC(=O)Oc1ccc(Cn2cnc3cc4ccccc4cc32)cc1	1%	19	-12%	2%	15*	2%
COc1ccc(Nc2cc(Nc3cccc(OC)c3)ncn2)cc1	1%	56*	9%	0%	54*	-7%
O=C(C[n+]1cc(Br)cc2ccccc21)c1ccc(Br)cc1	4%	-17	8%	-13%	1	0%
CC(=O)N1c2ccc(S(=O)(=O)N3CCCCCC3)cc2CC1C(=O)NCc1ccccc1 (centres undefined)	-5%	nt	nt	-6%	nt	nt
SMILES	TbPYK inhibitor	Shiga toxin inh	Giardia FBPA inh	Sm TGR block	CHX counter	LmPK inhibitor
Cc1nc(N)sc1N=Nc1ccc(F)cc1	-7%	62*	-4%	-2%	49*	-1%
CCOCCCNC(=O)c1cc2c(s1)-c1ccccc1SC2	?	63*	11%	-18%	16	-3%
COc1ccc2[nH]c(=O)c(-c3nnn(-c4ccc(Cl)nc4)n3)cc2c1	-9%	nt	nt	nt	nt	nt
COc1ccc(C(=O)NCC(c2ccc3c(c2)OCO3)N2CCOCC2)cc1OC (centres undefined)	-15%	nt	nt	?	nt	nt
Cc1ccc(NC(=O)c2cnc(SCC(=O)N3CCOCC3)n(C)c2=O)cc1C	2%	nt	nt	-1%	nt	nt
O=C(OCC(=O)N1CCN(c2ccccc2)CC1)c1ccc2ccccc2n1	-6%	-17	2%	45µM*	1	-1%
Cc1ccc(SC(C)C(=O)O/N=C(\N)c2ccncc2)cc1 (centres undefined)	3%	-23	nt	40µM*	20*	-7%
COc1ccc(C(=O)c2ccc(N3CCN(C(=O)c4ccc(F)cc4)CC3)c(F)c2)cc1Br	-6%	-9	0%	?	-4	9%
O=C(/C=C/c1cccc(F)c1)Nc1nccs1	-2%	117*	0%	10%	47*	-5%
COc1nc(Nc2cccc(F)c2)nc(OC)n1	0%	nt	6%	-8%	20*	-1%
COc1ccc2[nH]cc(CCNC(=O)Cn3cc(C)c(=O)[nH]c3=O)c2c1	-4%	nt	nt	nt	nt	nt
Cc1ccc(C)c(Cn2c(=O)n(Cc3ccco3)c(=O)c3oc4ccccc4c32)c1	1%	nt	nt	-4%	nt	nt
CO[C@@]12[C@@H]3N[C@@H]3CN1C1=C(C(=O)C(N)=C(C)C1=O)[C@@H]2COC(N)=O	-3%	nt	nt	nt	nt	nt
CCc1cccc(C)c1NC(=O)NC1COc2ccccc2C1 (centres undefined)	-6%	nt	nt	8%	nt	nt
CCOC(=O)C1=C(CN2CCN(c3ccccc3F)CC2)NC(=O)NC1c1ccc(Cl)cc1 (centres undefined)	-2%	nt	nt	-1%	nt	nt
Nc1nc(Nc2ccccc2)nc(NCc2ccccc2)c1[N+](=O)[O-]	3%	-2	-10%	4%	9	2%
Cc1cc(=O)n(-c2ccccc2)n1-c1ccccc1	-4%	-8	-3%	-9%	1	-1%
O=C(O)c1ccc(S(=O)(=O)c2ccc3c(c2)C(=O)N(NC(=O)c2cccnc2)C3=O)cc1	-7%	17	?	9%	24*	2%
O=C(c1cc(-c2ccc3c(c2)OCO3)on1)N1CCN(c2ccccc2)CC1	-13%	62*	7%	0%	56*	0%
O=c1oc2ccccc2nc1/C=C(O)/C=C/c1ccc(F)cc1	-2%	85*	-22%	?	44*	-1%
O=C(CC1(O)C(=O)N(CCc2ccccc2)c2ccc(Br)cc21)c1ccccc1O (centres undefined)	-4%	nt	nt	-2%	nt	nt
COc1ccc(CCNC(=S)Nc2ccccc2C)cc1	-12%	-20	-2%	0%	-3	7%
O=C(CCC1CCCC1)Nc1ccc(Br)cn1	3%	89*	2%	-1%	18*	-3%
CC(C)Oc1ccc(C(=O)NCc2cccs2)cc1	4%	36*	-2%	-2%	50*	0%
